# Data as given in ChEMBL document CHEMBL1201862, “PubChem BioAssay data set” (2004).
# Measured potencies and affinities stand elsewhere.
# Experiment: M. tuberculosis growth inhibition, dose response, 7H9 media, purified and synthesized compounds, set 4 (AID 504857); call rule not given here
# Assay type: functional
smiles,measurement,value
Nc1c(C(=O)NC2CCCCC2)nsc1C(=O)OCC(=O)NC1CCCCC1,IC90,> 71.1 µM (active)
